Compound activity (PubChem)
Rows were chosen to be rich in hits. Some 21% of all compounds tested hit in one or more screens of this group.
DT40 TDP1 no CPT – qHTS for Inhibitors of human tyrosyl-DNA phosphodiesterase 1 (TDP1): qHTS in cells in absence of CPT. DT40 Tdp1-/- hTDP1 cells, no CPT, ATP luminescence, 48 h. Potency, µM (series often up to 46.2 µM), inactives show top-dose activity change, negative = growth inhibition, actives largely listed as inhibitors. 420,000 tested, 15% active. AID 686978, 2013; note: potency is the fitted concentration of half-maximal effect; % is set by controls: 0 for no effect and ±100 for the full control effect; nearly all actives have a fitted effect of over 55% in size
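Readout: luminescence from CellTiter-Glo after 30 min in the dark at RT. Cells: DT40 Tdp1-/- with stable hTDP1, 400/well. Exposure: compounds alone, ≥48 hr, 37 °C.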
TDP1 cell CPT – growth inhibition of DT40 Tdp1-/-;hTDP1 cells with camptothecin (screen for TDP1 inhibitors); chicken DT40 Tdp1-/-;hTDP1 cells + 20 nM CPT, ATP luminescence, 48 h; Potency, µM (highest dose often 46.2 µM), for inactives: at the highest dose activity change, negative = growth inhibition, actives largely listed as inhibitors; 420,000 tested, 12% active; note: potency is the fitted concentration of half-maximal effect; % is set by controls: 0 for no effect and ±100 for the full control effect; nearly all actives have a fitted effect of over 55% in size
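Chicken DT40 Tdp1-/- cells stably complemented with human TDP1 were seeded at 400 cells/well in medium containing 20 nM camptothecin, exposed to pin-transferred compounds, and grown at 37 °C for at least 48 hr. Viability was read as ATP luminescence.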
IL-1B inflam inh – blocks inflammasome-driven IL-1 beta release; THP-1 LPS/ATP IL-1B secretion, AlphaLISA, 16 h; hits give low values; activity change, % at 57.5 µM; 360,000 tested, 4.7% active; AID 743279; in the data active = activity change below about -50%; inconclusive = mostly about -30% to -49%; note: % is set by controls: 0 for no effect and ±100 for the full control effect
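Secreted IL-1B measured by AlphaLISA bead assay after 16 h compound exposure of THP-1 cells; compounds (final up to 57.5 uM) added 1 h before LPS (250 ng/mL) and ATP (1.25 mM) stimulation; lower signal means less secretion.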
ClpP mod – qHTS Assay for Activators of ClpP. ATP-dependent Clp protease proteolytic subunit (Bacillus subtilis (strain 168)), P80244. purified B. subtilis ClpP, FRET peptide cleavage, 20 min. Potency, µM (highest dose often 57.5 µM), inactives show top-dose activity change, negative = active. 340,000 tested, 1.9% active. AID 651965, 2013; active = well fitted falling curve with a large enough effect; inconclusive = small, poorly fitted or top-dose-only effect; inactive = no such curve, though single readings can be large or run the other way; note: potency is the fitted concentration of half-maximal effect; the source files actives as falling curves though it sought activators and does not explain the sign; nearly all actives have a fitted effect of over 65% in size
Target sequence (P80244 whole entry, looked up): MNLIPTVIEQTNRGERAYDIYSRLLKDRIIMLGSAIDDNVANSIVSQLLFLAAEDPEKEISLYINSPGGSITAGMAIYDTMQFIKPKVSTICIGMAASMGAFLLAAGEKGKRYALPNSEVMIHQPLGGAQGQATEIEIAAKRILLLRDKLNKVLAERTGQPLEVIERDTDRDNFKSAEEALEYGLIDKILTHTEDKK
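Purified B. subtilis ClpP, 10 microg/mL final in Tris/HCl pH8 with KCl, BSA, glycerol and Tween-20, cleaved an Abz/nitrotyrosine-quenched decapeptide. Fluorescence (ex 320, em 430) was read at 0 and 20 min at room temperature. Delta was normalized to 5.8 microM ADEP and DMSO/no-enzyme controls.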
DRD3 antagonist – antagonists of human D3 dopamine receptor; 360,000 tested, 2.5% active; AID 652054; D3R cells, DiscoveRx beta-arrestin luminescence, antagonist mode; hits give low values; max response, negative = inhibition, %; in the data active = max response below about -50%; inconclusive = no clear call, values can overlap the other calls; note: % is set by controls: 0 for no effect and ±100 for the full control effect
Target sequence (P35462 whole entry, looked up): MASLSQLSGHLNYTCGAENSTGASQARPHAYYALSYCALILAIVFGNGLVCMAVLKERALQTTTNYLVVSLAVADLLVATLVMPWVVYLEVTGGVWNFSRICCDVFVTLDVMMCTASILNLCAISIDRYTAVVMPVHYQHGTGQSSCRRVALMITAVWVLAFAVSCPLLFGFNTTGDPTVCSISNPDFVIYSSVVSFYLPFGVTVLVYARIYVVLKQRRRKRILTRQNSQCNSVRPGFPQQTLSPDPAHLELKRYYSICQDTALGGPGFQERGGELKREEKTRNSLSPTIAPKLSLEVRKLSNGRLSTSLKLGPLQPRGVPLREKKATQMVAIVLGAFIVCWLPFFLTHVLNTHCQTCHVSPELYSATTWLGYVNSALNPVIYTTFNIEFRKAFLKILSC
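Cells plated overnight at 1500 cells/well, then exposed to library compounds with dopamine controls for 90 minutes at 37 degrees C. DiscoveRx reagent added for 30–60 minutes at room temperature; luminescence read, quantitative HTS format.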
DRD3 agonist – activates the human D3 dopamine receptor; P35462; D3R DiscoveRx beta-arrestin cells, luminescence, 90 min; max activation, %; 410,000 tested, 0.58% active; AID 652048; in the data active = max activation above about 30%; note: 0% is about no effect
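Cells at 1500/well, incubated overnight, then treated with pinned compounds (dopamine as control) for 90 min at 37 degrees C. DiscoveRx reagent added for 30 - 60 minutes at room temperature; luminescence read.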
* hit, by the source's call; ? = inconclusive; . = not tested or not shown; [ ] = dose if it differs, or a comment. Unless noted, calls come from the whole dose curve; as a rule, active = well fitted inhibition curve with a large enough effect; inconclusive = small, poorly fitted or top-dose-only effect; inactive = flat fitted curve, though single readings scatter.

SMILES	DT40 TDP1 no CPT	TDP1 cell CPT	IL-1B inflam inh	ClpP mod	DRD3 antagonist	DRD3 agonist
COc1ccc(C(C)(C)C)cc1NC(=O)COC(=O)CSCc1c(C)noc1C	0%	-1%	-16	-3%	-2	-4
Cc1sc2ccccc2[n+]1CCc1ccccc1	3.2µM*	6.3µM*	.	-5%	.	.
Cc1nnc(SCC(=O)Nc2c(Cl)cccc2Cl)n(N)c1=O	-11%	?	5	-2%	2	-3
COC(=O)COc1ccc2c(-c3ccc(OC)cc3)cc(=O)oc2c1	-2%	0.41µM*	24	?	-25	-10
COc1cc2c(cc1OC)C(COc1ccc3c(C)cc(=O)oc3c1)N(C(=O)c1ccc(C)cc1)CC2 (centres undefined)	?	?	.	4%	.	-10
Cc1cc(=O)oc2cc(OCC(O)CN3CCN(c4ccccc4)CC3)ccc12 (centres undefined)	-16%	-14%	0	32µM*	0	37*
CCOC(=O)N1CCC(NC(=O)c2cccs2)CC1	-6%	-3%	-12	-6%	10	-2
CC(C)c1nc2ccc(Br)cn2c1NC1CCCC1	-1%	-2%	17	-1%	1	4
Cc1ccc(N(CC(=O)Nc2ccc(-c3nc4ccc(C)cc4s3)cc2)S(C)(=O)=O)cc1	-11%	-27%	4	11µM*	37	11
COc1cc(C(=O)NNC(=O)c2cc(-c3ccccc3)n[nH]2)cc(OC)c1C	-15%	0%	-64*	.	15	3
CCN(CC)S(=O)(=O)c1ccc(C(=O)/C=C/c2ccc(-c3ccc([N+](=O)[O-])cc3)o2)cc1	6.5µM*	?	0	1%	9	0
O=C(Nc1ccc2c(c1)OCCO2)C(c1ccccc1)n1c(=O)c(-c2ccco2)nc2ccccc21 (centres undefined)	?	4.1µM*	-4	-13%	0	-8
O=C(Nc1ccc(Cl)cc1)N1CCN(c2ccc3nnc(-c4ccccc4)n3n2)CC1	.	.	.	-1%	.	-2
O=C(CCN1CCN(c2ccccc2)CC1)N/N=C/c1ccccc1OC(F)F	-26%	4%	19	.	-70*	-21
Cc1cc(C)cc(OCCSc2nc3ccc(NC(=O)c4ccc5c(c4)OCO5)cc3s2)c1	5.2µM*	?	.	4%	.	7
O=C(c1ccc2ccccc2c1)N1CCc2ccccc21	-11%	12%	21	.	-8	-7
CCCCCN(C(=O)CCC(=O)OCC(=O)N(C)Cc1ccccc1C)c1c(N)n(CCCC)c(=O)[nH]c1=O	-22%	-16%	-2	-10%	8	-1
COc1ccc(C2=NOC(Cn3nc(-c4ccccc4)cc3C(=O)NCc3ccc(C)cc3)C2)cc1 (centres undefined)	-14%	-26%	0	-4%	42	5
O=C(N/N=C/c1c(F)c(F)c(F)c(F)c1F)c1ccc(Cn2cc(Br)cn2)o1	15µM*	16µM*	-98*	-3%	-10	-5
FC(F)(F)c1cc(-c2cccs2)nc2cc(-c3ccccc3)nn12	-17%	-25%	4	34%	24	11
CCCc1ccccc1OCCNS(=O)(=O)c1cc2c(cc1C)OCC(=O)N2	12µM*	15µM*	-99*	1%	4	42*
COc1ccc2cc(CN(CCCN3CCOCC3)Cc3nnnn3C3CCCCC3)c(=O)[nH]c2c1	-7%	-29%	-11	-10%	-50*	-35
CCOC(=O)c1ccc(N2C(=O)c3n[nH]c(-c4ccco4)c3C2c2cccc(F)c2)cc1 (centres undefined)	21µM*	18µM*	.	-2%	.	12
Cc1ccc(-c2nnc(SCC(N)=O)nc2-c2ccc(C)cc2)cc1	?	?	11	.	14	1
O=C(/C=C/c1ccc(Br)cc1)Nc1ccc(S(=O)(=O)Nc2ncccn2)cc1	7%	-2%	0	-2%	9	-1
SMILES	DT40 TDP1 no CPT	TDP1 cell CPT	IL-1B inflam inh	ClpP mod	DRD3 antagonist	DRD3 agonist
Cc1csc2nc(=O)c3ccccc3n12	-6%	0%	35	11µM*	5	-4
Cc1onc(-c2c(Cl)cccc2Cl)c1C(=O)c1ccccc1	21µM*	23µM*	22	.	12	16
COc1ccccc1CCNC(=O)Cc1c(C)c2c(cc(C)c3c(C)coc32)oc1=O	?	?	.	-15%	.	-8
COC(=O)CSc1nc2ccc(NC(C)=O)cc2s1	1%	-7%	-53*	0%	6	-10
Cc1ccc(S(=O)(=O)N(C)C)cc1NC(=O)c1cc(-c2ccco2)nc2ccccc12	18µM*	13µM*	14	28µM*	20	18
COc1cc(C(C)=O)ccc1OCC(=O)Nc1ccccc1N1CCCCC1	8.2µM*	9.2µM*	?	1%	45	0
CCc1sc(C(=O)Nc2ccc3nc(C)sc3c2)cc1C	?	?	-52*	2%	9	2
Fc1ccc(/C=N/Nc2nccnc2Cl)cc1	-26%	-27%	?	-3%	8	5
Cc1ccc2oc(-c3ccc(NC(=O)CCC(=O)O)cc3)nc2c1	3%	2%	.	4%	.	2
COc1ccc(NC(=O)CCn2c(-c3ccc(F)cc3)cc(C(C)=O)c2C)c(OC)c1	?	?	.	1%	.	-1
CCc1cc2c3c(c(=O)oc2cc1OCC(=O)OC)CCCC3	-4%	-3%	-4	4%	11	10
CCc1ccc(Sc2cc(C(=O)NCCCN3CCC(C)CC3)c3ccccc3n2)cc1	16µM*	16µM*	.	-14%	.	-14
Cc1cc2ccccc2n1CCNC(=O)c1ccc(Br)cc1	21µM*	?	.	2%	.	-23
COc1ccc(C(C(=O)NC(C)(C)C)N(C(=O)CCC(=O)Nc2cc(C)on2)c2ccccc2F)cc1 (centres undefined)	?	-16%	1	.	2	0
O=C(c1cccc(Cl)c1)N1CCC(=O)N(C(CO)Cc2ccccc2)CC1 (centres undefined)	-10%	-21%	13	0%	12	0
